PubChem BioAssay (NCI)
The panel holds about 83,000 compounds, 20% with a hit somewhere; the sample as a whole holds those more often.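 In brief: 96-well plates, 48 h treatment, single concentration, percent growth endpoint.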 Values without a mark were called inactive. Active and inactive are the calls of the source. How the source made its calls: active means growth percent below 10; inactive means the rest.

What follows are compounds tested on DU-145 prostate (assay: NCI-60 one-dose screen, 48 h (100 = growth as untreated, 0 = no growth, -100 = all killed)). Conditions: 10 µM unless noted.
Compound `CNCc1cccc2c1OCCOCCOCCN(CCN1CCOCC1)S(=O)(=O)c1ccc(cc1)-c1cnc(N)c(n1)C(=O)N2` has a growth of 45.7%. In the case of `Cc1cnc(-c2ccc(-c3ccc(NC(=O)Nc4c(F)cc(F)cc4F)cc3F)c3c2C(=O)NC3)[nH]1`, the growth is reported as 7.83% (active). Work on `Cc1cc(C)c(NC(=O)c2sc3nc4c(cc3c2N)CCCCCC4)c(C)c1` yielded a growth of 66.4%. In the case of `O=C1NN(c2ccccc2)C(c2ccc3c(c2)OCO3)N2CCC[C@@H]12` (stereo partly drawn), the growth is reported as 101%. With `C=C1C(=O)O[C@H]2[C@H]1CC/C(COC(=O)CCCCCCCCC(=O)OC/C1=C/CC[C@@]3(C)O[C@H]3[C@H]3OC(=O)C(=C)[C@@H]3CC1)=C\CC[C@@]1(C)O[C@@H]21` the growth was 6.71% (active). With `COc1ccc(C2N(c3cc(OC)c(OC)c(OC)c3)C(=O)C2(F)F)cc1F` (stereo not drawn) the growth was 25.2%. In the case of `C=C1C(=O)O[C@H]2[C@H]1CC/C(COC(=O)CCCCCCC(=O)OC/C1=C/CC[C@@]3(C)O[C@H]3[C@H]3OC(=O)C(=C)[C@@H]3CC1)=C\CC[C@@]1(C)O[C@@H]21`, the growth is reported as 40.4%. For `O=c1nc(-c2ccccc2)c2cc(-c3ccc(N4CCCC4)nc3)ccc2[nH]1`, the growth was 85%. Compound `O=C(Nc1nc(-c2ccccc2)cs1)c1cc(-c2ccc(Br)cc2)nc2ccccc12` has a growth of 68.7%. `COc1ccc2nc3c(n2c1)C(=O)C(=O)c1ccccc1-3` was tested, and the growth was -92.5% (active). `C=C1C(=O)O[C@H]2[C@H]1CCC(/C=N/c1ncc(Br)cc1N)=C\CC[C@@]1(C)O[C@@H]21` gave a growth of 15.5%. Work on `COC(=O)c1ccc(NC(=O)CSc2nc(-c3ccc(F)cc3)nc3ccccc23)cc1` yielded a growth of 88.7%. With `COc1ccc(C2C(c3ccccc3)C(=O)N2c2cc(OC)c(OC)c(OC)c2)cc1I` (stereo not drawn) the growth was 7.36% (active). Work on `O=[N+]([O-])c1cccc(CN(Cc2cccc([N+](=O)[O-])c2O)c2ccccc2)c1O` yielded a growth of 94.3%. For `Nc1c(C(=O)Nc2ccccn2)sc2nc3c(cc12)CCCCCC3`, the growth was 11.4%. `C[C@]12CC[C@@H]3c4ccc(O)cc4CC[C@H]3[C@@H]1C[C@H](O)C2` gave a growth of 93.9%. In the case of `COCCOCCOCc1n(Cc2ccc3ccccc3c2)c2ccccc2[n+]1Cc1ccc2ccccc2c1`, the growth is reported as 32.7%. With `COc1ccc(C(=O)c2cc(F)c(F)c(OC)c2F)cc1OC(=O)CCl` the growth was 57.2%. Work on `Nc1cccc(C(=O)Nc2ccc3c(O)c(N=Nc4ccc(N=Nc5ccc(S(=O)(=O)O)cc5)cc4)c(S(=O)(=O)O)cc3c2)c1` yielded a growth of 107%. With `O=C(Nc1ccccc1)NS(=O)(=O)c1c[nH]c(=S)[nH]c1=O` the growth was 105%. For `CC(C)CSc1nc(Nc2ccccc2)c(C#N)c(-c2ccc(F)cc2)n1`, the growth was 75.9%. `CC(C)(C#N)c1cc(F)cc(C(=O)Nc2cc(Nc3ncccc3-c3ncnc4nc[nH]c34)ccc2F)c1` gave a growth of 56.1%. `COc1c(O)cc2oc3cc(O[C@@H]4OC(C)[C@@H](O)[C@H](O)C4O)c(CC=C(C)C)c(O)c3c(=O)c2c1CC=C(C)C` (stereo partly drawn) showed a growth of 103%. Work on `O=C(CCCC(=O)Nc1ccc(-n2nnc3cc(Cl)c(Cl)cc32)cc1)Nc1ccc(-n2nnc3cc(Cl)c(Cl)cc32)cc1` yielded a growth of 33.6%. `Cn1cc(-c2ccc3c(c2)ncn3-c2ccc(CC(=O)Nc3cc(C(C)(C)C)on3)cc2)cn1` was tested, and the growth was 19.3%. Work on `CCC1S/C(=N\N=C(/C)c2ccc[nH]2)N(c2ccccc2)C1=O` (stereo not drawn) yielded a growth of 122%. `CC(=O)ON1CCCC(P(=O)(OCOC(=O)C(C)(C)C)OCOC(=O)C(C)(C)C)C1=O` (stereo not drawn) gave a growth of 10.7%. Work on `Cc1cccc(C)c1Nc1nnc(-c2ccc(F)cc2)o1` yielded a growth of 99.9%. Work on `COc1ccc(C2=NN(c3ccc(S(N)(=O)=O)cc3)C(c3ccc(Cl)cc3)C2)c(O)c1` (stereo not drawn) yielded a growth of 99.2%. Compound `CC(=O)Nc1nc2c(c(N)c1C#N)C(c1cccc(Cl)c1)C1=C(CCCC1=O)N2c1sc2c(c1C#N)CCCC2` (stereo not drawn) has a growth of 72.5%. Compound `C#Cc1ccccc1NC(=O)c1sc2nc3c(cc2c1N)CCCCCC3` has a growth of 50%. `C=C(C)[C@@H]1CC[C@]2(C(=O)N3CCN(C)CC3)CC[C@]3(C)[C@H](CC[C@@H]4[C@@]5(C)C/C(=C/c6ccco6)C(=O)C(C)(C)[C@@H]5CC[C@]43C)[C@@H]12` gave a growth of 84.3%. Work on `CCCCC(=O)Nc1c(C(=O)Nc2ccccc2)sc2nc3c(cc12)C(OC(=O)CCCC)CCC3` (stereo not drawn) yielded a growth of 87.9%.
